Test results taken from PubChem BioAssay (Tox21).
Results filed as inconclusive are left out. The source made the active and inactive calls. Unless noted, the call rests on the fitted dose curve; in most records, active means well fitted curve in the direction sought with a large enough effect in the repeat runs; inconclusive means weak or mixed curves; inactive means no such curve, though single readings can be large; an effect the other way counts as inactive or inconclusive.

Assays:
[1] = target: Retinoic acid receptor RXR-alpha (Homo sapiens) (UniProt P19793); experiment: qHTS assay to identify small molecule agonists of the RXR signaling pathway (AID 1159527; calls by dose curve; further: nearly all actives have a fitted effect of over 35% in size)
Summary of the method: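 Cells plated at 2,000/well, rested 5 hr at 37 C, pin-dosed with DMSO compound solutions, incubated 16 hr, then loaded with B/G FRET substrate for 2 hr at RT before dual-emission fluorescence reading.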

[2] = qHTS assay to identify small molecule agonists of the RXR signaling pathway - cell viability counter screen (AID 1159529);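 further: HEK 293T cells carrying an RXR-alpha UAS beta-lactamase reporter; series mostly up to about 77 µM; nearly all actives have a fitted effect of over 50% in size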
Summary of the method: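 Steps: seed RXR-alpha-UAS-bla HEK 293T cells in assay medium containing 2% charcoal-stripped FBS; incubate 5 hr; add compounds in DMSO; incubate 16 hr at 37 C; after the bla read, add CellTiter-Glo and read luminescence at 30 min.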

[3] = qHTS assay to identify small molecule antagonists of the retinoid acid receptor (RAR) signaling pathway - cell viability counter screen (AID 1159551); further: nearly all actives have a fitted effect of over 35% in size
Summary of the method: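 Seed C3RL4 cells; next day add compound, then retinol to 1 uM final; incubate 6 h at 37 C; add CellTiter-Glo; read luminescence after 30 min at RT.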

[4] = qHTS assay to identify small molecule antagonists of the retinoic acid receptor (RAR) signaling pathway (AID 1159552; further: nearly all actives have a fitted effect of over 50% in size)
Summary of the method: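 Retinol at 1 uM final stimulated RARE-luciferase expression in C3RL4 cells exposed to test compounds for 6 hr at 37 C. Reduced luminescence, read 30 min after detection reagent, indicated pathway antagonism.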

[5] = qHTS assay to identify small molecule agonists of the retinoic acid receptor (RAR) signaling pathway (AID 1159553); further: potency means the concentration at half of the fitted maximal effect
Summary of the method: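 Activation of retinol signaling was monitored via a RARE luciferase reporter in C3RL4 cells. After 6 hr compound treatment at 37 C, detection reagent was added for 30 min at room temperature before luminescence reading.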

[6] = qHTS assay to identify small molecule antagonists of the estrogen related receptor (ERR) signaling pathway from Tox21 library - cell viability counter screen (AID 1224834); further: nearly all actives have a fitted effect of over 30% in size
Summary of the method: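 CellTiter-Fluor fluorescence measured; ERR cells; 17.5 h compound incubation at 37 C; 30 min reagent step.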

[7] = target: Nuclear receptor subfamily 1 group I member 3 (Homo sapiens) (UniProt Q14994); experiment: qHTS assay to identify small molecule antagonists of the constitutive androstane receptor (CAR) signaling pathway (AID 1224838);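 further: HepG2 cells stably expressing hCAR with CYP2B6 luciferase reporter stimulated by CITCO; nearly all actives have a fitted effect of over 40% in size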
Summary of the method: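 Reporter luminescence was quantified after 24 h exposure of hCAR/CYP2B6-2.2kb double-stable HepG2 cells to compounds at 15 concentrations in the presence of 50 nM CITCO final.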

[8] = target: Nuclear receptor subfamily 1 group I member 3 (Homo sapiens) (UniProt Q14994); experiment: qHTS assay to identify small molecule agonists of the constitutive androstane receptor (CAR) signaling pathway (AID 1224839); further: nearly all actives have a fitted effect of over 15% in size; further: potency means the concentration at half of the fitted maximal effect;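 on activation: HepG2 cells stably carrying human CAR and a CYP2B6 luciferase reporter; series mostly up to about 92 µM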
Summary of the method: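 Cells were plated and incubated 4 hrs, then dosed with compounds at 15 concentrations. PK11195 was added to 0.75 uM final. After 24 hrs at 37 C, luciferase luminescence was measured.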

[9] = qHTS assay to identify small molecule antagonists of the estrogen related receptor signaling pathway with the pleiotropic PPARgamma coactivator (PGC) from Tox21 10K library - cell viability counter screen (AID 1224840; active means well fitted cell-killing curve with a large enough effect in the repeat runs, not every such curve was filed as active; further: nearly all actives have a fitted effect of over 40% in size)
Summary of the method: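 Here the PGC/ERR cells serve as a cytotoxicity control: they are exposed to compounds for 17.5 hours at 37 C, and live-cell signal is quantified using CellTiter-Fluor fluorescence.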

[10] = target: Luciferin 4-monooxygenase (Photinus pyralis) (UniProt P08659); experiment: qHTS assay to identify small molecule inhibitors of firefly luciferase (AID 1224835); further: nearly all actives have a fitted effect of over 25% in size; further: potency means the concentration at half of the fitted maximal effect; on activity change, negative = inhibition: series mostly up to about 120 µM
Summary of the method: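 Biochemical qHTS: compounds run as interplate titrations against purified firefly enzyme, with D-luciferin and ATP each at its KM concentration. Light output recorded by CCD imaging.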

[11] = qHTS assay to identify small molecule agonists of the constitutive androstane receptor (CAR) signaling pathway - cell viability counter screen (AID 1224836); further: series mostly up to about 92 µM; nearly all actives have a fitted effect of over 45% in size
Summary of the method: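 Cells were seeded and incubated 4 hrs. Compounds were added across 15 concentrations together with PK11195 at 0.75 uM final. Plates were incubated 23 hrs at 37 C. CellTiter-Fluor was added and fluorescence measured.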

[12] = qHTS assay to identify small molecule antagonists of the constitutive androstane receptor (CAR) signaling pathway - cell viability counter screen (AID 1224837); further: series mostly up to about 92 µM; nearly all actives have a fitted effect of over 45% in size
Summary of the method: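 Using CellTiter-Fluor, viability is scored in HepG2 cells stably carrying hCAR and a 2.2kb CYP2B6 reporter after 23 hr compound exposure across 15 concentrations, with CITCO present at 50 nM.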

[13] = qHTS assay to identify small molecule antagonists of the estrogen related receptor signaling pathway with the pleiotropic PPARgamma coactivator (PGC) from Tox21 10K library (AID 1224841; call rule not given here; further: actives are mostly falling curves and most rising ones were filed inactive; nearly all actives have a fitted effect of over 50% in size; further: potency means the concentration at half of the fitted maximal effect; on activity, negative = inhibition: series mostly up to about 92 µM)
Summary of the method: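 Each well held 2,000 PGC/ERR cells, pre-incubated six hours (37 C, 5% CO2). Test substances in DMSO were added by pin tool and left for 18 h at 37 C before luciferase detection by One-Glo.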

[14] = qHTS assay to identify small molecule agonists of the estrogen related receptor signaling pathway with the pleiotropic PPARgamma coactivator (PGC) from Tox21 10K library (AID 1224842); further: nearly all actives have a fitted effect of over 15% in size; further: potency means the concentration at half of the fitted maximal effect
Summary of the method: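 PGC/ERR reporter cell line, 2,000 cells per well, incubated 6 h at 37 C before 23 nL compound in DMSO was added. After 18 h at 37 C, One-Glo luminescence read following 30 min at room temperature.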
On the % scale 0 is the no-effect control and ±100 the full control effect.

Chain of Retinoic acid receptor RXR-alpha (Homo sapiens) (P19793 whole entry, looked up): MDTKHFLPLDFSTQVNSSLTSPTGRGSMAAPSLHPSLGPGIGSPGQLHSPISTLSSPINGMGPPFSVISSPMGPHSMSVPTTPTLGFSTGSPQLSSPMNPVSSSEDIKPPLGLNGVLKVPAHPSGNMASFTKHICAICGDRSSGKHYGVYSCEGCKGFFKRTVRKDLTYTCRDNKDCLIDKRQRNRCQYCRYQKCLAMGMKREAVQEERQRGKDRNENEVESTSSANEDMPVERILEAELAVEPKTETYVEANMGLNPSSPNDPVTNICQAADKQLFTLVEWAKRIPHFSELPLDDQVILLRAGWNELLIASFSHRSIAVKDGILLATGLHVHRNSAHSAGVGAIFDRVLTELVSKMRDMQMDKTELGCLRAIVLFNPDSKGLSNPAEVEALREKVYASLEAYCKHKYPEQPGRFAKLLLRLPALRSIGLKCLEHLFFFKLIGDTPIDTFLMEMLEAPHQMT
Chain of Nuclear receptor subfamily 1 group I member 3 (Homo sapiens) (Q14994 whole entry, looked up): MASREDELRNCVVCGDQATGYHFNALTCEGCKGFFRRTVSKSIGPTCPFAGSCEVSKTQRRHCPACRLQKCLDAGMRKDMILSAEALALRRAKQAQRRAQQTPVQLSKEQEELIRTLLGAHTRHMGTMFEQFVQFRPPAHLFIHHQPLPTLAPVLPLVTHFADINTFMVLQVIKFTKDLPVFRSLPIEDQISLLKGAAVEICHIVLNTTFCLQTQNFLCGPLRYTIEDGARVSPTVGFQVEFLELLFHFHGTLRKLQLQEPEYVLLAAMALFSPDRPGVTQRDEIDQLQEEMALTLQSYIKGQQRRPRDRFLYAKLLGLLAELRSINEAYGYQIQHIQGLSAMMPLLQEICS
Chain of Luciferin 4-monooxygenase (Photinus pyralis) (P08659 whole entry, looked up): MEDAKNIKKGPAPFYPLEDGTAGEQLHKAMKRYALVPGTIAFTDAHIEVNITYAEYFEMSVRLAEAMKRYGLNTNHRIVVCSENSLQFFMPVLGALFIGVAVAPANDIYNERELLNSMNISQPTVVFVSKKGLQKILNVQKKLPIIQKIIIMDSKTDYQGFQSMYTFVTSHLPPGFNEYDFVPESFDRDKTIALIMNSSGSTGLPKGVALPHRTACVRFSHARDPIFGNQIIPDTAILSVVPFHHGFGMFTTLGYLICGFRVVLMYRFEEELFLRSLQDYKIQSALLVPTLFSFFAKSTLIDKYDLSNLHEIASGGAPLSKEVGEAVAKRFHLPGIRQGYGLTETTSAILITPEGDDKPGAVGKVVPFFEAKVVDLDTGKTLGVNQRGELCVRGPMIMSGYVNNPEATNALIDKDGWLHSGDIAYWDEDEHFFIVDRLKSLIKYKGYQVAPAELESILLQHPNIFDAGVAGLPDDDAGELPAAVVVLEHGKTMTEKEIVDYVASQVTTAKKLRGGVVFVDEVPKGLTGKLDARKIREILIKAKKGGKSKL

Cc1cc(NS(=O)(=O)c2ccc(N)cc2)nc(C)n1
inactive: Potency [1] | Potency [2] | outcome [3] | Potency [4] | Potency [5] | Potency [6] | Potency [7] | Potency [9]
active: Potency [8] 11.9 µM

CC(=O)N[C@@H](CC(C)C)C(=O)O
inactive: Potency [1] | Potency [2] | outcome [3] | Potency [4] | Potency [5] | Potency [6] | Potency [10] | Potency [11] | Potency [12] | Potency [9] | Potency [13] | Potency [14]

CCCOCCC
inactive: Potency [1] | Potency [2] | outcome [3] | Potency [4] | Potency [5] | Potency [10] | Potency [11] | Potency [7] | Potency [8] | Potency [9]

COC(=O)c1ccc2cc(C(=O)OC)ccc2c1
active: Potency [14] 4.44 µM
inactive: activation [1] 0.118% [at 15.8 µM] | activity change, negative = cytotoxicity [2] -6.68% [at 15.8 µM] | activity change, negative = cytotoxicity [3] 0.0867% [at 19 µM] | activity, negative = inhibition [4] -32% [at 19 µM] | viability change, negative = cytotoxic [6] -1.01% [at 19 µM] | activity change, negative = inhibition [10] -7.06% [at 23.6 µM] | viability change, negative = cytotoxic [11] 6.04% [at 19 µM] | activity change, negative = cytotoxicity [12] -9.38% [at 19 µM] | activity, negative = inhibition [13] 221% [at 19 µM]

CC(C)C[C@H](NC(=O)OCC1c2ccccc2-c2ccccc21)C(=O)O
inactive: Potency [1] | Potency [2] | outcome [3] | Potency [4] | Potency [6] | Potency [9] | Potency [13]
active: Potency [5] 1.72 µM | Potency [10] 3.56 µM | Potency [14] 15.4 µM

C=CCCC=C
inactive: Potency [1] | Potency [2] | outcome [3] | Potency [4] | Potency [6] | Potency [10] | Potency [11] | Potency [12] | Potency [13]

O=C(C(Cl)Cl)N1CCOC12CCCCC2
inactive: Potency [1] | Potency [2] | outcome [3] | Potency [4] | Potency [5] | Potency [6] | Potency [10] | Potency [7] | Potency [9] | Potency [13] | Potency [14]

C[C@@H](N)C(=O)O
inactive: Potency [1] | Potency [2] | outcome [3] | Potency [4] | Potency [6] | Potency [10] | Potency [11] | Potency [12] | Potency [7] | Potency [8] | Potency [9]

COc1ccc(Nc2ccc(OC)cc2)cc1
active: Potency [5] 4.94 µM | Potency [10] 20.4 µM | Potency [8] 17.5 µM | Potency [14] 27.8 µM
inactive: Potency [1] | Potency [2] | outcome [3] | Potency [4] | Potency [11] | Potency [7] | Potency [9]

CC/C=C\CCOC(=O)CCCCC
inactive: Potency [1] | Potency [2] | outcome [3] | Potency [4] | Potency [5] | Potency [6] | Potency [10] | Potency [11] | Potency [7] | Potency [9] | Potency [13] | Potency [14]

CC(Oc1c(Cl)cccc1Cl)C1=NCCN1 (stereo unspecified)
inactive: Potency [1] | Potency [2] | outcome [3] | Potency [4] | Potency [6] | Potency [10] | Potency [11] | Potency [12] | Potency [9] | Potency [14]

C=O
inactive: Potency [1] | Potency [2] | outcome [3] | Potency [4] | Potency [5] | Potency [6] | Potency [11] | Potency [12] | Potency [8] | Potency [13] | Potency [14]

Cc1c[nH]c(=S)[nH]c1=O
inactive: Potency [1] | Potency [2] | outcome [3] | Potency [4] | Potency [6] | Potency [10] | Potency [11] | Potency [12] | Potency [7] | Potency [8] | Potency [9]

O=[N+]([O-])c1nccn1CO[C@@H](CO)[C@H](O)CO
inactive: Potency [1] | Potency [2] | outcome [3] | Potency [4] | Potency [5] | Potency [6] | Potency [10] | Potency [11] | Potency [12] | Potency [9] | Potency [13] | Potency [14]

CCN(CC)CC1CCCCN1CC(=O)N1c2ccccc2C(=O)Nc2cccnc21 (stereo unspecified)
inactive: Potency [1] | Potency [2] | outcome [3] | Potency [4] | Potency [6] | Potency [10] | Potency [11] | Potency [12] | Potency [9] | Potency [13] | Potency [14]

CC1(C)C(=O)N(Cl)C(=O)N1Br
inactive: Potency [1] | Potency [2] | outcome [3] | Potency [4] | Potency [5] | Potency [6] | Potency [11] | Potency [12] | Potency [7] | Potency [8] | Potency [9]

CN(C)Cc1ccccc1
inactive: Potency [1] | Potency [2] | outcome [3] | Potency [4] | Potency [5] | Potency [6] | Potency [10] | Potency [11] | Potency [9]

OCc1c2ccccc2cc2ccccc12
inactive: Potency [1] | Potency [2] | outcome [3] | Potency [4] | Potency [6] | Potency [11] | Potency [7] | Potency [9] | Potency [14]
active: Potency [13] 68.8 µM

O=C(CCCl)NCc1ccccc1
inactive: Potency [1] | Potency [2] | outcome [3] | Potency [4] | Potency [5] | Potency [6] | Potency [10] | Potency [11] | Potency [12] | Potency [9] | Potency [13] | Potency [14]

O=c1[nH]c(=O)n([C@H]2C[C@H](O)[C@@H](CO)O2)cc1C(F)(F)F
inactive: Potency [1] | Potency [2] | outcome [3] | Potency [4] | Potency [5] | Potency [6] | Potency [10] | Potency [11] | Potency [12] | Potency [9] | Potency [13] | Potency [14]

COc1nc(C)nc(NC(=O)NS(=O)(=O)c2ccccc2OCCCl)n1
inactive: Potency [1] | Potency [2] | outcome [3] | Potency [4] | Potency [5] | Potency [6] | Potency [10] | Potency [11] | Potency [12] | Potency [13] | Potency [14]

CCCS(=O)c1ccc2nc(NC(=O)OC)[nH]c2c1 (stereo unspecified)
inactive: Potency [1] | Potency [2] | outcome [3] | Potency [4] | Potency [5] | Potency [6] | Potency [10] | Potency [11] | Potency [7] | Potency [8] | Potency [9]
